According to the supplement of paper PMC4723716:

System: Plasmodium falciparum NF54 gametocytes
Experiment: viability index relative to DMSO control (fraction); higher = less gametocyte killing
Details: 12.5 µM, incubation time: 72 h
Method in brief: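 The viability index was calculated as the gametocyte particle count over the plate mean of solvent-only wells. For this, P. falciparum NF54 gametocytes of every stage (I–V) were held with compound at 12.5 µM for 72 hr at 37°C under low oxygen in 384-well plates. MitoTracker Red CMXRos staining for 20 min was followed by transfer of 5 µl into 40 µl of 500 nM dye in serum-free medium, with three fields imaged after 30 min.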

[1] = gametocyte stage: Stage I viability index
[2] = gametocyte stage: Stage II viability index
[3] = gametocyte stage: Stage III viability index
[4] = gametocyte stage: Stage IV viability index
[5] = gametocyte stage: Stage V viability index

SMILES | viability index [1] | viability index [2] | viability index [3] | viability index [4] | viability index [5]
CCOC(=O)c1cnc2ccc(CC)cc2c1O | 0.377 | 0.505 | 0.734 | 0.733 | 0.846
COc1ccc(C(=O)C2CC2c2ccc(Cl)cc2)cc1 (stereo not given) | 1.01 | 0.968 | 1.03 | 0.93 | 0.558
Cn1c(=O)n(C)c2cc(CNCCNc3ccnc4cc(Cl)ccc34)ccc21 | 0.49 | 0.57 | 0.597 | 0.75 | 0.494
CCCc1c(C)nc2ccccc2c1O | 0.634 | 0.705 | 0.844 | 0.72 | 1.02
COC(=O)c1ccc(Cl)c2c1C1C=CCC1C(c1cccc3ccccc13)N2 (stereo not given) | 0.825 | 0.795 | 1.14 | 0.962 | 0.883
O=C(Nc1ccc(C23CC4CC(CC(c5ccccc5)(C4)C2)C3)cc1)c1cccs1 | 0.939 | 0.824 | 0.986 | 0.744 | 1.14
CC1CCN(Cc2c(O)ccc3cc(-c4nc5ccccc5s4)c(=O)oc23)CC1 | 0.706 | 0.705 | 0.925 | 0.864 | 1
COc1ccc(OC)c(C2C3=C(CC(C)(C)CC3=O)N(c3ccc(Cl)c(Cl)c3)C3=C2C(=O)CC(C)(C)C3)c1 | 0.713 | 0.88 | 0.807 | 0.807 | 0.623
CCN1CCN(Cc2ccc(NC(=O)c3cc4ccc5cccnc5c4[nH]3)cc2)CC1 | 0.834 | 0.845 | 1.09 | 0.997 | 1.02
COc1ccc2nc(N)nc(C)c2c1 | 0.353 | 0.614 | 0.685 | 0.959 | 1.04
CC(C)CNC(=O)c1c(N)n(CCc2ccccc2F)c2nc3ccccc3nc12 | 0.0398 | 0.139 | 0.662 | 0.687 | 0.769
CCc1c(C)c(=N)c2ccccc2n1C | 0.725 | 1.01 | 1.24 | 0.988 | 0.791
Cc1cccc(Nc2nc(N)c3ccccc3n2)c1 | 0.0785 | 0.635 | 0.948 | 0.854 | 0.692
CCOc1ccc(CN2CCN(CC(O)COc3ccc(OCC(O)CN4CCN(Cc5ccc(OCC)cc5)CC4)cc3)CC2)cc1 (stereo not given) | 0.076 | 0.114 | 0.133 | 0.104 | 0.0519
Cc1ccc(C(=O)c2oc3ccc4c(C)cc(=O)oc4c3c2C)cc1 | 1.1 | 0.932 | 0.905 | 1.04 | 1.08
O=C(Nc1ccc(-c2nc3cc(NC(=O)c4ccc(Cl)cc4)ccc3[nH]2)cc1)c1ccc(Cl)cc1 | 0.0481 | 0.00583 | 0.0176 | 0.00316 | 0
Cc1ccccc1OCCSc1nc2ccc(NC(=O)c3ccccc3)cc2s1 | 0.83 | 0.863 | 0.944 | 0.835 | 0.922
Cc1ccc(-c2cc3c(SCC(=O)Nc4cc(C(F)(F)F)ccc4Cl)nccn3n2)cc1 | 1.03 | 0.896 | 1.11 | 0.921 | 0.791
CC(C)c1ccc(CNCC(O)c2ccccc2)cc1 (stereo not given) | 0.032 | 0.118 | 0.492 | 0.568 | 0.648
COc1ccc(Nc2nc(NN=Cc3ccc(O)cc3)nc(Nc3ccc([N+](=O)[O-])cc3)n2)cc1 | 0.00437 | 0.05 | 0.233 | 0.142 | 0

SMILES | viability index [1] | viability index [2] | viability index [3] | viability index [4] | viability index [5]
CCCCc1c(C)nc2c(OC)cccc2c1O | 1.07 | 0.942 | 1.03 | 0.954 | 1.1
CCCN(CCC)CCCNC(=O)c1cc2c(-c3ccc(OC)c(OC)c3)nn(C)c2s1 | 0.302 | 0.754 | 0.996 | 0.954 | 0.868
Cn1c(C(=O)c2cccc3ccccc23)nc2ccccc21 | 0.681 | 0.95 | 1.14 | 1.01 | 0.74
COc1ccc(C(=O)Nc2ccc3nc(N4CCCCC4)cc(C)c3c2)cc1OC | 0.275 | 0.58 | 0.95 | 0.9 | 0.989
O=C1c2ccccc2C2=Nc3ccccc3SC(c3cccc(F)c3)C12 (stereo not given) | 0.857 | 0.869 | 0.868 | 0.75 | 0.844
c1ccc(Cn2c(N=Nc3c(Nc4ccccc4)ccc4ccccc34)nc3ccccc32)cc1 | 0.00884 | 0.0106 | 0.058 | 0.149 | 0.209
O=c1nc(C=Cc2ccc(Br)cc2)oc2ccccc12 | 0.838 | 0.88 | 0.843 | 0.978 | 0.935
COc1ccc(Br)cc1C1Nc2ccc3ccccc3c2C2=C1C(=O)CC(c1ccccc1)C2 (stereo not given) | 0.44 | 0.729 | 0.873 | 0.939 | 1.05
CCN(CC)CCCNc1nc(-c2ccc(Cl)cc2)nc2ccccc12 | 0.693 | 0.751 | 1.01 | 0.903 | 0.956
O=C(Nc1ccc(Br)cc1)Nc1cccc(Cl)c1 | 0.341 | 0.542 | 0.816 | 0.936 | 0.451
CN(C)c1ccc(N=Cc2ccc(N3CCOCC3)cc2)cc1 | 0.955 | 0.834 | 0.927 | 1.01 | 0.896
Cc1ccc(Nc2nc(NCCO)c3ccccc3n2)cc1C | 0.0641 | 0.32 | 0.584 | 0.796 | 0.659
CC(C)(C)c1ccc(C(=O)Nc2nc3ccccc3s2)cc1 | 0.787 | 0.834 | 0.813 | 0.812 | 0.736
COc1ccc(-c2nonc2NC(=O)c2cccc(C)c2)cc1OC | 0.62 | 0.55 | 0.571 | 0.769 | 0.571
O=C(NCC1Cc2cccc(-c3ccncc3)c2O1)c1csc2c1CCCC2 (stereo not given) | 1.09 | 1.09 | 0.945 | 1.04 | 1.11
CCn1nc(-c2ccc(C(=O)OC)cc2)nc2c(=O)n(C)c(=O)nc1-2 | 0.15 | 0.284 | 0.103 | 0.0365 | 0.044
CCc1ccc(CNCC(O)c2ccccc2)cc1 (stereo not given) | 0.042 | 0.177 | 0.649 | 0.703 | 0.506
CCCC(c1nnnn1C1CCCCC1)N1CCN(C(=O)c2ccco2)CC1 (stereo not given) | 1.04 | 0.976 | 1.01 | 1.02 | 1.16
Nc1ccc(-c2nc3cc(Cc4ccc5[nH]c(-c6ccc(N)cc6)nc5c4)ccc3[nH]2)cc1 | 0.0227 | 0.00833 | 0.0204 | 0.0127 | 0
COc1cccc(Cn2c(Oc3ccccc3)nc3c2c(=O)n(C)c(=O)n3C)c1 | 0.892 | 0.853 | 0.993 | 1.06 | 1.16

SMILES | viability index [1] | viability index [2] | viability index [3] | viability index [4] | viability index [5]
CCc1ccc(Nc2cc(C)nc3nc(C)nn23)cc1 | 0.925 | 0.736 | 1.01 | 1.1 | 1.1
CCOC(=O)c1c(C)n(-c2ccc(Cl)cc2)c2ccc(OC(=O)C=Cc3ccccc3)cc12 | 0.708 | 0.792 | 1.01 | 0.964 | 0.978
Cc1ccc(NC(=O)Nc2cccc(Cl)c2)cc1F | 0.64 | 0.599 | 0.832 | 0.827 | 0.582
O=C(Nc1ccc(Cl)cc1C(=O)Nc1ccncc1)c1ccc(Cl)cc1Cl | 0.139 | 0.589 | 0.935 | 0.927 | 0.637
O=C(CSc1nccn2nc(-c3ccccc3)cc12)Nc1cc(C(F)(F)F)ccc1Cl | 0.845 | 0.896 | 0.973 | 1.08 | 1.4
Cc1ccnc(NC(c2cccc(OCc3ccccc3)c2)c2ccc3cccnc3c2O)c1 (stereo not given) | 0.0271 | 0.015 | 0.0204 | 0.00316 | 0
COc1ccc(-c2cc3c(nn2)-c2ccccc2C3=O)cc1 | 0.713 | 0.675 | 0.735 | 0.693 | 1
COc1ccc(-c2nc(N3CCN(C(=O)C4CCCCC4)CC3)c3c4c(sc3n2)CCCC4)cc1 | 1.05 | 0.922 | 1.06 | 0.915 | 0.779
CCOC(=O)c1cnc2c(C)cccc2c1Nc1ccc(C(C)=O)cc1 | 1.16 | 0.83 | 1.06 | 1.08 | 1.03
CN1c2ccccc2N(C)C1c1ccc2c(c1)OCO2 | 0.952 | 0.862 | 1.05 | 0.964 | 1.03
CCN(CC)CCNc1ccnc2cc3ccccc3cc12 | 0.0323 | 0.0591 | 0.106 | 0.0475 | 0.039
Cc1cc(N2CCN(C3CCCC3)CC2)n2c(nc3ccccc32)c1C#N | 0.833 | 0.875 | 1.15 | 1.02 | 1
OC(Cn1nnc2ccccc21)Cn1c2ccc(Br)cc2c2cc(Br)ccc21 (stereo not given) | 0.634 | 0.684 | 1.04 | 0.972 | 1.21
CC(C)(C)c1ccc(O)c(CNC2CCCCC2)c1 | 0.256 | 0.329 | 0.482 | 0.571 | 0.462
CCN(CC)CCNc1ccnc2cc(Cl)ccc12 | 0.0376 | 0.295 | 0.789 | 0.726 | 0.626
Cc1sc2ncnc(Sc3nc4ccccc4[nH]3)c2c1C | 0.0276 | 0.0135 | 0.0354 | 0.0821 | 0.0659
O=C(NC1CCN(Cc2ccccc2)CC1)c1cc(C(=O)NC2CCN(Cc3ccccc3)CC2)cc(C(=O)NC2CCN(Cc3ccccc3)CC2)c1 | 0.0629 | 0.0649 | 0.0393 | 0.0475 | 0.013
COc1ccc(-c2c(C)nn3c(N)c(C#N)cnc23)cc1OC | 0.0343 | 0.00676 | 0.0325 | 0.0942 | 0.0769
Cc1ccc(Cl)cc1N1CCN(CCCNC(=O)C2CCN(c3nc4ccccc4[nH]3)CC2)CC1 | 0.158 | 0.517 | 0.628 | 0.426 | 0.407
COc1ccc2c(c1)C1(Nc3ccccc3-c3nc4ccccc4n31)C(=O)N2 (stereo not given) | 0.0265 | 0.00483 | 0.017 | 0.0608 | 0.033
